In PubChem BioAssay (Tox21):
The source made the active and inactive calls. Calls come from the whole dose curve.

Each compound was assayed against Muscarinic acetylcholine receptor M1 (Homo sapiens) (UniProt P11229) (assay: Cholinergic receptor muscarinic 1 (CHRM1) small molecule agonists, cell-based qHTS assay (AID 1963589; note: nearly all actives have a fitted effect of over 35% in size)). Details: CHRM1-CHO cells, agonist mode, calcium flux fluorescence; series mostly up to 76.8 µM; activation: at the top concentration.
Description: National Center for Advancing Translational Sciences [NCATS]
Division of Preclinical Innovation [DPI]
U.S. Environmental Protection Agency [EPA]
National Institutes of Environmental Health Sciences [NIEHS]
National Toxicology Program [NTP]
U.S. Food and Drug Administration [FDA]
The CHRM1 is a muscarinic receptor. This receptor plays a crucial role in learning and memory processes and has long been identified as a promising therapeutic target for the improvement of cognitive decline in Alzheimer's disease (AD). The CHRM1-CHO cell line stably expressing human muscarinic acetylcholine receptor M1 (CHRM1) can be used for screening agonists and antagonists of interactions between CHRM1 and its ligands. The CHRM1-CHO Calcium Flux Assay is a homogeneous fluorescence-based assay for detecting the intracellular calcium level using FDSS kinetic plate reader system.
CHRM1-CHO cells were dispensed at 1000 cells/3uL/well in 1536-well black-clear bottom plates using a Multidrop Dispenser. After the assay plates were incubated at a 37 C/5% CO2 incubator for 18 h, 3 uL of Dye Loading Buffer was transferred to the assay plate by a Flying Reagent Dispenser. The assay plates were incubated at 37 C for 1h. For agonist mode, 23 nL of compounds dissolved in DMSO, positive controls or DMSO only was transferred to the assay plate by a pin tool. […] Each test compound was measured at 15 concentrations in three independent runs.
% is set by controls: 0 for no effect and ±100 for the full control effect; potency is the fitted concentration of half-maximal effect.

Sequence of Muscarinic acetylcholine receptor M1 (Homo sapiens) (P11229 whole entry, looked up): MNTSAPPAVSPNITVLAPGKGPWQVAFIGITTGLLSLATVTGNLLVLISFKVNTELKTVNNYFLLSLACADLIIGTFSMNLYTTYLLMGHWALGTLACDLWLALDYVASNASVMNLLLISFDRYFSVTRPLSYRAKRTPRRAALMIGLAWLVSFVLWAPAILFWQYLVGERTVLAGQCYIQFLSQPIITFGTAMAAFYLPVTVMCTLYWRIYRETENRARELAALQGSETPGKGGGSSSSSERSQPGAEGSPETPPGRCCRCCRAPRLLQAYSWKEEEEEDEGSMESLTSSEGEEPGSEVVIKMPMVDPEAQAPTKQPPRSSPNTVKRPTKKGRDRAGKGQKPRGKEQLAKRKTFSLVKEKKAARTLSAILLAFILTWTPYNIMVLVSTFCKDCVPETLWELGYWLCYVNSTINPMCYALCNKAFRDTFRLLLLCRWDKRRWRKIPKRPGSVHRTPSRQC

`CC(=O)NCCCS(=O)(=O)O` was tested. Which Potency did it give?
The Potency was 23.8 µM (active).

How did the “activation” value turn out when `CC(=O)Nc1ccc(S(=O)(=O)Cl)cc1` was run?
The value was 5.07% (inactive).

`CCCCN1C[C@H](O)[C@@H](O)[C@H](O)[C@H]1CO` was tested. Which “activation” value did it give?
Its value is -0.0924% [at 35.3 µM] (inactive).

For `CCCCOC(=O)c1ccccc1C(=O)OCC(CC)CCCC` (stereo not given), which “activation” value is on record?
Its value is -1.53% (inactive).

With `C=C(C)C(=O)OCCCCCCCCCCCCCCCCCC` as the compound, how does the activation read?
Its activation is 0.19% [at 15.8 µM] (inactive).

For `O=C(O)CCc1nc2ccccc2[nH]1`, which “activation” value is on record?
Its value is -0.455% [at 35.3 µM] (inactive).

Which activation does the source give for `N[C@@H](C(=O)N[C@@H]1C(=O)N2C(C(=O)O)=C(Cl)CS[C@H]12)c1ccccc1` here?
The activation was -0.906% [at 6.97 µM] (inactive).

How did the “activation” value turn out when `CC(=O)c1ccc(C)cc1` was run?
Its value is -0.06% (inactive).

Which “activation” value does the source give for `C=C(C)C(=O)OCCOCCOCCOCCOC(=O)C(=C)C` here?
The value was -0.188% (inactive).

Which “activation” value does the source give for `CSc1ccc(C=O)cc1` here?
Its value is -0.127% (inactive).

With `O=Cc1ccccc1S(=O)(=O)O` as the compound, how does the “activation” value read?
The value was -0.147% (inactive).

Which “activation” value does the source give for `O=C1OC(=O)c2c(Br)c(Br)c(Br)c(Br)c21` here?
Its value is -1.15% (inactive).

For `NC(=O)c1ccccc1C(N)=O`, which “activation” value is on record?
The value was -0.0712% (inactive).

Which “activation” value does the source give for `O=C(N/N=C/c1ccc([N+](=O)[O-])o1)c1ccc(O)cc1` here?
The value was -0.0318% [at 35.3 µM] (inactive).

With `N#CSCSc1nc2ccccc2s1` as the compound, how does the “activation” value read?
The value was 13.1% (inactive).

With `CCCCN(CCO)CCCC` as the compound, how does the “activation” value read?
The value was -1.05% (inactive).

With `C[C@H](NC(CCc1ccccc1)C(=O)O)C(=O)N1CCC[C@H]1C(=O)O` (stereo not given in full) as the compound, how does the “activation” value read?
The value was 0.0274% [at 35.3 µM] (inactive).

For `CN(C)[C@@H](CCOc1cccc2ccccc12)c1ccccc1`, which “activation” value is on record?
Its value is -0.0507% [at 35.3 µM] (inactive).

How did the “activation” value turn out when `CCN(CC)CCNC(=O)COc1ccc(OC)cc1` was run?
Its value is -0.134% [at 35.3 µM] (inactive).

How did the “activation” value turn out when `CC(=O)OCC1=C(C(=O)O)N2C(=O)[C@@H](NC(=O)CSc3ccncc3)[C@H]2SC1` was run?
The value was 0.901% [at 35.3 µM] (inactive).

`OC[C@H]1O[C@@H](OCCc2ccc(O)cc2)[C@H](O)[C@@H](O)[C@@H]1O` was tested. Which “activation” value did it give?
The value was 0.608% [at 35.3 µM] (inactive).

For `CCCCNc1ccc(C(=O)OCCN(CC)CC)cc1`, which “activation” value is on record?
The value was -0.19% [at 35.3 µM] (inactive).

For `CCC(=O)Oc1ccc(/C(CC)=C(\CC)c2ccc(OC(=O)CC)cc2)cc1`, which “activation” value is on record?
The value was 0.0624% (inactive).

For `CCOC(=O)c1ccc(C#Cc2ccc3c(c2)C(C)(C)CCS3)nc1`, which “activation” value is on record?
Its value is 0.0102% [at 35.3 µM] (inactive).

With `O=C1NCCN1CCN1CCC(c2cn(-c3ccc(F)cc3)c3ccc(Cl)cc23)CC1` as the compound, how does the “activation” value read?
The value was 2.92% [at 35.3 µM] (inactive).

For `O=C(O)c1c(Cl)ccc(Cl)c1Cl`, which “activation” value is on record?
Its value is 0.161% (inactive).

How did the “activation” value turn out when `CCc1c(C)cc(N)c(CC)c1N` was run?
Its value is -1.28% (inactive).

How did the “activation” value turn out when `CCOc1cccc(-n2cc(C(=O)N3CCN(c4cc(C(=O)O)c5ccccc5c4)CC3)nc2-c2ccc(C)cc2)c1` was run?
The value was 16.7% (inactive).

Which “activation” value does the source give for `CN(C)CCOC(c1ccccc1)c1ccc(Br)cc1` (stereo not given) here?
Its value is 0.063% [at 35.3 µM] (inactive).

Which “activation” value does the source give for `CN1C(=O)c2ccccc2C1=O` here?
Its value is 1.51% (inactive).

`COCCOc1cc2cc(C(=O)NC3CCN(C(C)C)CC3)n(CC(=O)Nc3ccc(Cl)cn3)c2cn1` was tested. Which “activation” value did it give?
The value was -1.05% (inactive).

`CCC(C)(C)OC` was tested. Which “activation” value did it give?
The value was 0.293% (inactive).

With `O=c1[nH][nH]c2ccccc12` as the compound, how does the “activation” value read?
The value was 0.0655% (inactive).

Which “activation” value does the source give for `CC(C)(N)C#N` here?
Its value is 0.0872% (inactive).

Which “activation” value does the source give for `CCSCC` here?
The value was -0.0099% (inactive).

Which “activation” value does the source give for `O=C(O)CCCCCCCCCCCBr` here?
Its value is -0.929% (inactive).

Which “activation” value does the source give for `CCC(C)c1cc(C(C)(C)C)c(O)c(C(C)(C)C)c1` (stereo not given) here?
Its value is 4.61% (inactive).

Which Potency does the source give for `CCN(CC)c1ccc2c(c1)Oc1cc(N(CC)CC)ccc1C21OC(=O)c2ccccc21` here?
The Potency was 23.9 µM (active).

`Nc1ccc(N)c2ccccc12` was tested. Which “activation” value did it give?
The value was 0.209% (inactive).

How did the Potency turn out when `C1CN(SSN2CCOCC2)CCO1` was run?
Its Potency is “inactive”.
